According to PubChem BioAssay AID777 (Sanford-Burnham Center for Chemical Genomics, 2007):
In all, about 96,000 compounds went through this assay and about 19,000 (20%) were called active.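 The calls were made as follows: active = blocking of liver enzyme CYP2C9 beyond about 50% at 5 µM (limit read from the data); inactive = the rest.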 Not all results are given here.

Molecular target: Cytochrome P450 2C9 (Homo sapiens) (UniProt P11712)
Test: blockers of cytochrome P450 2C9 activity – biochemical, luminescence, ADME assay, primary screen (AID 777)
Details: CYP2C9 Supersomes, luciferin-H conversion, at 5 µM, hits give high values

Sequence of Cytochrome P450 2C9 (Homo sapiens) (P11712 whole entry, looked up): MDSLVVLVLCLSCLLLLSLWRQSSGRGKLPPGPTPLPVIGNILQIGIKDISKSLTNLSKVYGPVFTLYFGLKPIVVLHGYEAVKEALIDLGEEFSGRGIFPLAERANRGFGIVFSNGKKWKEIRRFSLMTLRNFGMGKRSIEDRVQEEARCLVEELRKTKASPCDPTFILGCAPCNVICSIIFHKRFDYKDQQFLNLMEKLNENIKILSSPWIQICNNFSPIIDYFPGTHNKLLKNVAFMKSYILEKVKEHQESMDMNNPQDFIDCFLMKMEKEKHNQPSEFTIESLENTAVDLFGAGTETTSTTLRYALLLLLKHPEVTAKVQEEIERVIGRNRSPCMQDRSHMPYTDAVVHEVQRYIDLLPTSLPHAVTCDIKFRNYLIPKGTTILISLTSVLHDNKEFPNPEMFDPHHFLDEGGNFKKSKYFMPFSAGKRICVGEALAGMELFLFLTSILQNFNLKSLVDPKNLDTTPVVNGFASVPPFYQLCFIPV

Structure (SMILES) | inhibition
Cc1ccc(C(=O)Nc2nnc(-c3cccs3)s2)cc1C | 2% (inactive)
Cc1ccc(C(c2nnnn2CS(=O)(=O)c2ccc(C)cc2)N2CCC(C(N)=O)CC2)cc1 (stereo not drawn) | 6.2% (inactive)
CCC(C(=O)NC1CCCC1)N(C(=O)c1snc(C(N)=O)c1N)c1ccc2c(c1)OCCO2 (stereo not drawn) | 14.7% (inactive)
Cc1ccc(SCC(=O)Nc2ncc(C)s2)cc1 | 35.5% (inactive)
O=C(CCN1C(=O)c2ccccc2C1=O)Nc1cccc(F)c1 | 28.8% (inactive)
CCOC(=O)C1CCCN(C(=O)CN(c2ccc(OC)cc2)S(=O)(=O)c2c(C)noc2C)C1 (stereo not drawn) | 11% (inactive)
COc1ccc(-c2noc(-c3ccc(C)cc3)n2)cc1 | -13.8% (inactive)
Cc1cc(C)c(OCC(=O)N/N=C/c2ccco2)c(C)c1 | -17.6% (inactive)
CCN(CC)c1ccc(/C=N/Nc2nc(C)cc(=O)[nH]2)cc1 | -21.5% (inactive)
CC(C)(C)N1CC(c2nc3ccccc3n2Cc2ccc(F)cc2)CC1=O (stereo not drawn) | 22.8% (inactive)
O=[N+]([O-])c1ccc(N2CCN(S(=O)(=O)c3ccc4ccccc4c3)CC2)cc1NCc1ccco1 | 27.8% (inactive)
COCCCN1C(=O)C(=O)/C(=C(/O)c2ccc3c(c2)CC(C)O3)C1c1cccnc1 (stereo not drawn) | -1% (inactive)
O=C(Nc1ccccc1)c1ccc2c(c1)OCO2 | 9.7% (inactive)
O=C(COc1ccc(Cl)cc1)N1CCN(c2cccc(C(F)(F)F)c2)CC1 | 13.6% (inactive)
O=C(CCn1c(=O)[nH]c2ccccc2c1=O)NCCCN1CCN(c2cccc(Cl)c2)CC1 | 29.1% (inactive)
COc1cc(C(=O)NC(=S)NCc2ccco2)cc(OC)c1OC | 18.9% (inactive)
CCCCC(=O)Nc1nc(C)c(-c2csc(Nc3ccc(Cl)cc3)n2)s1 | 57.3% (active)
N#Cc1nc(-c2ccc(OCc3ccccc3)cc2)oc1NCCCN1CCOCC1 | 41% (inactive)
C=CCn1c(SCC(=O)NCc2ccccc2)nnc1-c1cc(Br)ccc1O | 97.5% (active)
COc1ccc(N2C(=O)C3CCCN3C2c2cccs2)cc1 (stereo not drawn) | 31.3% (inactive)
O=C(CSC1=NCCS1)Nc1nc(-c2ccccc2)cs1 | 60.8% (active)
Cc1csc2ncc(C(=O)N(Cc3ccccc3)c3ccccn3)c(=O)n12 | 6.4% (inactive)
CCOC(=O)c1nc(Nc2ccc(C(=O)OC)cc2)c2ccccc2n1 | 59.5% (active)

Structure (SMILES) | inhibition
Cc1ccc(-c2noc(CC(c3ccccc3)c3ccccc3)n2)cc1 | 55.2% (active)
NS(=O)(=O)c1ccc(CCNC(=O)Nc2ccc(Cl)cc2)cc1 | 30.4% (inactive)
Cc1ccc(NC(=O)c2cc(-c3ccc(C)o3)nc3ccccc23)nc1 | 3.2% (inactive)
CCOc1cc(CN2CCN(C(=O)CC(C)C)CC2)ccc1OC | -24.7% (inactive)
Cc1nnc(SCC(=O)N2CCN(c3ccccc3)CC2)n1-c1ccccc1 | 1.8% (inactive)
CCc1cc2c(N3CCN(c4nnc(CC)s4)CC3)ncnc2s1 | 59.6% (active)
Cc1ccc(Cn2nnc3c(=O)n(CC(=O)N4CCCCC4)cnc32)cc1 | -4.1% (inactive)
O=C(Nc1ccccc1-c1nnn(CC(=O)N2CCN(c3ccccc3)CC2)n1)c1cccs1 | 80.1% (active)
CCCCc1nnc(NC(=O)CS(=O)(=O)Cc2ccccc2)s1 | 44.7% (inactive)
Brc1ccc(C2=CC(c3ccco3)n3ncnc3N2)cc1 (stereo not drawn) | 3.2% (inactive)
COc1cccc2cc(C(=O)N(C)C)c(=O)oc12 | -103% (inactive)
COCCn1c(SCc2nc3cc(OC)c(OC)cc3c(=O)[nH]2)nnc1-c1ccncc1 | -18.5% (inactive)
COc1cc(N=Cc2c(O)[nH]c3ccccc23)cc(OC)c1OC | 66% (active)
CC(O)CN(Cc1ccc(Cl)cc1)CC(C)O (stereo not drawn) | -2.8% (inactive)
Cn1c(C(=O)NCCCN2CCN(c3cccc(Cl)c3)CC2)cc2c(=O)n(C)c3ccccc3c21 | 22.8% (inactive)
CCOC(=O)N1CCN(C(=O)c2nn(-c3ccc(C)cc3)c(=O)c3c2c2ccccc2n3C)CC1 | 8.8% (inactive)
Cn1c(SCc2nc3ccccc3s2)nnc1-c1ccc2c(c1)OCO2 | 8.2% (inactive)
CC1(C)CC(=O)C(C2=NC(C)(C)Cc3ccccc32)=C(O)C1 | 5.8% (inactive)
O=c1onc(-c2cccs2)n1Cc1ccccc1 | 4.9% (inactive)
CCOc1ccc(NC(=O)CCC(=O)n2nc(C)cc2C)cc1 | 5.6% (inactive)
C=CCn1c(Cn2nnc3ccccc32)nnc1SCC(=O)N/N=C/c1cc(Br)cc(OC)c1O | 54% (active)
CCOC(=O)C1=C(c2ccccc2)N=C2SCC(=O)N2C1c1ccc(O)c(OC)c1 (stereo not drawn) | 33.1% (inactive)
O=C(NC1CCN(Cc2ccccc2)CC1)c1ccccc1F | 7.8% (inactive)

Structure (SMILES) | inhibition
O=C(Nc1ccc2c(c1)OCCO2)c1cnccn1 | 4.9% (inactive)
CC(c1ccco1)N(C(=O)COc1ccccc1[N+](=O)[O-])c1ccccn1 (stereo not drawn) | 8.1% (inactive)
COC(=O)c1ccc(NC(=O)c2ccccc2NS(=O)(=O)c2ccccc2)cc1 | 96.1% (active)
Cc1cc(C(=O)O)c(S(C)(=O)=O)s1 | -5.1% (inactive)
CO/N=C(/CS(=O)(=O)c1ccc(Br)cc1)c1ccc(OC)cc1 | 91.6% (active)
CC(C)N(C(=O)Cn1c(SCC(=O)N2CCN(c3ccccc3)CC2)nc2ccccc21)C(C)C | 14.3% (inactive)
COC(=O)c1ccc(Oc2nc(NC(C)C)nc(SC)n2)cc1 | 37.2% (inactive)
O=S1(=O)C=C(SCCN2CCCC2)c2ccccc21 | 14% (inactive)
Cc1ccccc1-c1ccc(Nc2ccc(C(=O)N3CCOCC3)cc2)nn1 | 34.1% (inactive)
Cc1ccccc1N1CC(c2nc3ccccc3[nH]2)CC1=O (stereo not drawn) | 29.8% (inactive)
Cc1ccc(S(=O)(=O)N2C3C=CC(C3)C2C(=O)O)cc1 (stereo not drawn) | -4.8% (inactive)
O=C(c1cccc(S(=O)(=O)N2CCOCC2)c1)N1CCOCC1 | -6.1% (inactive)
Cc1cccc2cc(C#N)c(N3CCCC3)nc12 | -2.2% (inactive)
CS(=O)(=O)N(CC(=O)Nc1ccc(Cl)c(Cl)c1)C1CCCCC1 | 59.4% (active)
CCCCNC(=O)C1CCCN(S(=O)(=O)c2ccc(S(=O)(=O)NCC(C)C)cc2)C1 (stereo not drawn) | 46% (inactive)
COc1ccc(Nc2nc(=O)[nH]nc2C)cc1 | 1.9% (inactive)
CCc1cc(C(c2ccccc2OC)N2CCOCC2)c(NC(=O)c2ccccc2)s1 (stereo not drawn) | 85.2% (active)
COc1cccc(C(=O)Nc2ccc(NC(=O)c3ccco3)cn2)c1 | 23.4% (inactive)
O=c1c(-c2ccc3c(c2)OCCO3)c(C(F)(F)F)oc2cc(O)cc(O)c12 | 87.3% (active)
O=C(O)CCC(=O)NCc1ccc2[nH]c3c(c2c1)CCCC3 | -5.1% (inactive)
Cc1ccc(OCC(=O)Nc2ccc(-c3nc4ncccc4o3)cc2)cc1 | -6.6% (inactive)
CCC(=O)Nc1cccc(NC(=O)CSc2nnc(-c3ccc(NS(C)(=O)=O)cc3)n2C)c1 | 51.3% (active)
